Experimental data reported in the supplement of paper PMC8975748.
Where a name gives a salt, the structure may show the parent alone.

system: Saccharomyces cerevisiae BY4741 SeMeCo community; experiment: z-score of subpopulation abundance vs DMSO median, subpopulation auxotrophic for LM; higher = larger share of this subpopulation than in DMSO controls; conditions: 10 µM; 24 h; SM minimal medium; subpopulation (auxotrophy): LM
Outline: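 A Saccharomyces cerevisiae BY4741 community carried four plasmids, each restoring one auxotrophy and encoding a distinct fluorescent protein. It was pre-grown overnight to OD600 1.0, diluted to 0.3, and 70 µl was added to 384-well plates acoustically predosed with library drugs (10 µM final), then grown 24 h in minimal SM medium. Cells were paraformaldehyde-fixed and imaged by automated confocal microscopy, with single-auxotroph fluorescent strains setting thresholds and autofluorescence correction. Each subpopulation's abundance was scored as a z-score against the vehicle-well median.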

Structure (SMILES)	z-score of subpopulation abundance
CC(C)NC(=N)NC(=N)Nc1ccc(Cl)cc1 [Proguanil]	0.02
C=CC(C)(O)CCC=C(C)C (stereo unspecified) [Linalool]	-0.19
O=C(N[C@H](CO)[C@H](O)c1ccc([N+](=O)[O-])cc1)C(Cl)Cl [Chloramphenicol]	0.1
CCCN1CCCC[C@H]1C(=O)Nc1c(C)cccc1C [Ropivacaine]	0.11
Cc1onc(-c2ccccc2)c1-c1ccc(S(N)(=O)=O)cc1 [Valdecoxib]	0.09
CN1[C@@H]2CC[C@H]1C[C@@H](OC(=O)c1c[nH]c3ccccc13)C2 [Tropisetron]	1.96
CC[C@H]1OC(=O)[C@H](C)[C@@H](O[C@H]2C[C@@](C)(OC)[C@@H](O)[C@H](C)O2)[C@H](C)[C@@H](O[C@@H]2O[C@H](C)C[C@H](N(C)C)[C@H]2O)[C@](C)(O)C[C@@H](C)/C(=N\OCOCCOC)[C@H](C)[C@@H](O)[C@]1(C)O [Roxithromycin]	0.13
O=C(O)c1cc(-c2ccc(F)cc2F)ccc1O [Diflunisal]	-1.23
Cc1nc(=O)c2cc(CN(C)c3ccc(C(=O)N[C@@H](CCC(=O)O)C(=O)O)s3)ccc2[nH]1 [Raltitrexed]	-0.75
CC(C)Cc1ccc(C(C)C(=O)O)cc1 (stereo unspecified) [Ibuprofen Lysine]	-0.77
CN(C)CCc1c[nH]c2ccc(C[C@H]3COC(=O)N3)cc12 [Zolmitriptan]	-0.12
C[C@]12CC[C@@H]3c4ccc(O)cc4C[C@@H](CCCCCCCCC[S+]([O-])CCCC(F)(F)C(F)(F)F)[C@H]3[C@@H]1CC[C@@H]2O (stereo partly specified) [Fulvestrant]	1.39
COc1ccc(NS(=O)(=O)c2ccc(N)cc2)nn1 [Sulfamethoxypyridazine]	-0.89
CNCCCN1c2ccccc2CCc2ccccc21 [Desipramine Hydrochloride]	0.26
Oc1ccc([C@H]2COc3cc(O)ccc3C2)cc1 [Equol]	0.45
Cc1[nH]c(=O)c(C#N)cc1-c1ccncc1 [Milrinone]	-0.5

Structure (SMILES)	z-score of subpopulation abundance
Cc1ccc(O)c([C@H](CCN(C(C)C)C(C)C)c2ccccc2)c1 [Tolterodine tartrate]	1.32
CCN(CC)CCOC(=O)c1ccc(N)cc1 [Procaine]	-0.46
O=C(O)c1cc(/N=N/c2ccc(O)c(C(=O)O)c2)ccc1O [Olsalazine Sodium]	-0.58
CN(C)[C@@H]1C(=O)C(C(N)=O)=C(O)[C@@]2(O)C(=O)C3=C(O)c4c(O)ccc(Cl)c4[C@@H](O)[C@H]3C[C@@H]12 [Demeclocycline HCl]	-0.4
COc1cc2c(cc1OC)C(=O)C(CC1CCN(Cc3ccccc3)CC1)C2 (stereo unspecified) [Donepezil]	0.51
CCn1cc(C(=O)O)c(=O)c2cc(F)c(N3CCNCC3)nc21 [Enoxacin]	1.61
NC(=O)[C@@H]1CC[C@@H]2CN1C(=O)N2OS(=O)(=O)O [Avibactam sodium]	0.78
CN1[C@@H]2CC[C@H]1C[C@@H](OC(c1ccccc1)c1ccccc1)C2 [Benztropine mesylate]	0.22
C#C[C@]1(O)CC[C@H]2[C@@H]3CCC4=CCCC[C@@H]4[C@H]3CC[C@@]21C [Lynestrenol]	-0.94
CN(C)CCc1c[nH]c2ccc(Cn3cncn3)cc12 [Rizatriptan Benzoate]	1.18
Cn1nnnc1SCC1=C(C(=O)O)N2C(=O)[C@@H](NC(=O)[C@H](OC=O)c3ccccc3)[C@H]2SC1 [Cefamandole nafate]	0.72
CC(=O)[C@@]1(O)CC[C@H]2[C@@H]3C[C@H](C)C4=CC(=O)CC[C@]4(C)[C@H]3CC[C@@]21C [Medroxyprogesterone]	0.45
CC[N+](CC)(CC)CC [Tetraethylammonium bromide]	0.41
CCC1(c2ccccc2)C(=O)NCNC1=O [Primidone]	-0.37
C[N+]1(C)[C@@H]2CC[C@H]1C[C@@H](OC(=O)C(O)c1ccccc1)C2 (stereo partly specified) [Homatropine Methylbromide]	-1
